# PAFAH1B3 FP inh: inhibitors of human PAFAH1B3. recombinant PAFAH1B3, FP-rhodamine probe, fluorescence polarization. inhibition, % at 3.39 µM. actives 0.28% (n = 340,000);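 active = inhibition above the screen-wide average of all tested compounds plus 3 SD, cut at about 25% in these data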;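 also: 0% = enzyme with DMSO only and 100% = wells lacking PAFAH1B3 protein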
# Target sequence (Q15102 whole entry, looked up): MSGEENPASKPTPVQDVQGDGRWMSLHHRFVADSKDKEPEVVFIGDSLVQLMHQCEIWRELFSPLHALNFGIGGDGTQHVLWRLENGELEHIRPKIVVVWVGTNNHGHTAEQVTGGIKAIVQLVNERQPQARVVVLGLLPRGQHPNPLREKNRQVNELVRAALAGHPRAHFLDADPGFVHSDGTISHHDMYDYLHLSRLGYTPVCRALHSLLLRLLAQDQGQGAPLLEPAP
# PKA-R1A act: activates the PKA-R1A holoenzyme complex | P00514+P68181 | PKA-R1A dissociation, Cy5-IP20 fluorescence polarization; scaled: DMSO 0%, 113 µM cGMP 100% | activation, % at 11.4 µM | actives 0.083% (n = 340,000) | AID 504707;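 active = percent activation above the mean of all tested compounds plus 3 SD, cut at about 19% in these data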;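 also: higher means more PKAc released from R1A so a rise in polarization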
# pPAFAH inh: pPAFAH (human) enzyme inhibition; recombinant pPAFAH, FP-rhodamine probe fluorescence polarization; AID 463082; inhibition, % at 3.39 µM; actives 1.5% (n = 330,000); Q13093;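 active = inhibition above the mean inhibition across the screen plus 3 SD, cut at about 25% in these data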;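 also: inhibitors block binding of the rhodamine activity-based probe so polarization drops; 0% = enzyme with DMSO and 100% = wells lacking pPAFAH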
# Target sequence (Q13093 whole entry, looked up): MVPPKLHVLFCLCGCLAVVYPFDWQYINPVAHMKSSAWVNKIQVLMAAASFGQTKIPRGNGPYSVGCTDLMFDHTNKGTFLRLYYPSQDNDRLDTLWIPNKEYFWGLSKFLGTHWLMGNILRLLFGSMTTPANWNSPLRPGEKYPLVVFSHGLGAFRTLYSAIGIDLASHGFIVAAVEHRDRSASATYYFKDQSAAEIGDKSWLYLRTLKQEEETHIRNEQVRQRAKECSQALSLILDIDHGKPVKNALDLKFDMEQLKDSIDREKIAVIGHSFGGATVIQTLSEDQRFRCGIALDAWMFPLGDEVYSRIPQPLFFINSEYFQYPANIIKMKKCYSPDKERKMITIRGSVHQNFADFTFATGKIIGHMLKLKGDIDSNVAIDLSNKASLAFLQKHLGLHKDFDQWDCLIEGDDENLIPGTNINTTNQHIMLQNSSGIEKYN
# PAFAH2 inh: PAFAH2 (human) inhibition; actives 0.99% (n = 340,000); recombinant PAFAH2, FP-rhodamine activity probe, fluorescence polarization; Q99487; inhibition, % at 3.39 µM;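 active = inhibition above the mean over all tested compounds plus 3 SD, cut at about 30% in these data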;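 also: inhibitors block probe labeling of enzyme so polarization drops; 0% = enzyme with DMSO and 100% = wells lacking PAFAH2 protein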
# PAFAH1B2 inh: blocks human PAF acetylhydrolase 1b catalytic subunit 2 | P68402 | recombinant PAFAH1B2, FP-rhodamine activity probe, fluorescence polarization | inhibition, % at 3.39 µM | actives 1.2% (n = 340,000) | AID 492953;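 active = inhibition above the mean of all tested compounds plus 3 SD, cut at about 24% in these data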;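 also: 0% = enzyme with DMSO and 100% = wells lacking PAFAH1B2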
# PKA-R2B activ: activators of human PKA-R2B complex. P22694+P31323. activation, % at 11.4 µM. PKA-R2B holoenzyme dissociation, Cy5-IP20 fluorescence polarization; R2B truncated from residue 108, S112A mutant; 0% DMSO only, 100% 113 µM cGMP. actives 0.079% (n = 340,000);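 active = activation above a cutoff set at the mean over all compounds plus 3 SD, cut at about 18% in these data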;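 also: higher means more holoenzyme dissociation and a rise in polarization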
# * = called active by the depositor; / = no result given. This is a sample that favours compounds with a hit; in the whole collection about 2.6% have one here.
SMILES,PAFAH1B3 FP inh,PKA-R1A act,pPAFAH inh,PAFAH2 inh,PAFAH1B2 inh,PKA-R2B activ
Nc1nnc(SCC(=O)NNC(=O)c2ccccc2F)s1,1.6,3.6,0.4,6.4,0.3,6.7
O=C(c1ccco1)N1CCN(C(=O)C23CC4CC(CC(C4)C2)C3)CC1,-7.3,0.6,-3.2,4.0,9.6,-2.6
Cc1cc(SCC(=O)N/N=C/c2ccc(O)c(O)c2)c(C)cc1Br,22.5,-6.2,25.8*,-7.8,3.1,-8.8
CCOC(=O)NC1(NC(C)C)Oc2ccccc2O1,2.9,-13.6,8.7,-3.3,1.5,-6.0
CC(C)(C)c1ccc2c(c1)OC(C(=O)N/N=C/c1ccc([N+](=O)[O-])o1)CO2 (stereo not drawn),/,/,28.2*,/,/,/
O=C(OCC(=O)C12CC3CC(CC(C3)C1)C2)c1ccccc1O,-1.7,-4.2,3.8,10.2,12.3,-1.0
COc1ccc(/C(N)=N/OC(=O)Cc2cccs2)cc1OC,9.1,-13.1,14.1,-1.1,-3.5,-5.0
O=C(COC(=O)c1nc(Cl)ccc1Cl)Nc1ccccc1OC(F)F,3.8,-7.1,10.5,-2.5,2.8,-8.1
O=c1[nH]c(/C=C\c2cccc(Cl)c2)nc(O)c1[N+](=O)[O-],11.6,-4.4,-0.3,4.9,32.9*,-2.1
COc1ccc(-n2c(O)c(/C=N/NS(=O)(=O)c3ccc(C)cc3)c3ccccc3c2=O)cc1OC,-42.8,-6.4,-4.3,-50.6,-20.8,11.9
O=C(CNCCC1=CCCCC1)Nc1ccc(N2CCCCCC2)cc1,-1.5,4.3,32.2*,10.7,8.2,-1.9
CCN(CC)S(=O)(=O)c1ccc(NC(=O)COC(=O)c2ccc(NC(=O)CC#N)cc2)cc1,6.3,14.1,26.1*,-7.2,-7.7,-0.2
Cc1cc(C(=O)C(C)OC(=O)c2ccc(NC(=O)CC#N)cc2)c(C)n1-c1ccccc1 (stereo not drawn),-9.8,8.4,-19.4,-19.1,-8.4,-9.6
CCN(CC)c1ccc(/C=N/NC(=S)NCc2ccco2)cc1,2.0,-2.3,28.9*,-1.9,1.3,-1.4
O=C(CSc1n[nH]c(-c2ccc(S(=O)(=O)N3CCCCC3)cc2)n1)Nc1nccs1,2.2,3.0,17.5,5.5,38.6*,1.6
CC(C)n1nc(C(=O)NNC(=O)c2ccc(OC(F)F)cc2)c2ccccc2c1=O,6.8,-0.6,2.6,-0.3,3.2,12.5
CN(C)CCO[C@@H](c1ccc(Cl)cc1)c1ccccn1,4.8,-2.2,27.3*,-2.2,-1.0,-5.6
Brc1ccc(CSc2nnc3ccccn23)cc1,2.3,0.8,0.2,1.8,29.7*,1.9
Oc1ccc(N2CCN(Cc3cc4c(cc3Br)OCCO4)CC2)cc1,5.5,0.5,19.8,11.2,-1.2,-6.8
CC(C)(C)C1CCc2c(sc(NC(=O)C3CC=CCC3C(=O)O)c2C#N)C1 (stereo not drawn),10.3,-13.7,31.2*,12.4,59.3*,3.5
Cc1cc(/C=N/n2c(COc3ccccc3C)nc3ccccc3c2=O)c(O)c([N+](=O)[O-])c1,-4.3,-1.3,16.6,1.4,0.6,3.0
S=C1Nc2ccccc2CS1,/,1.1,/,/,/,-1.8
Cc1cc(C)c(-n2c(C)cc(/C=C3/NC(=O)NC3=O)c2C)c(C)c1,/,/,27.3*,/,/,/
CCC(C)(C)C1CCc2c(sc(NC(=O)c3ccccc3C(=O)O)c2C#N)C1 (stereo not drawn),11.0,7.6,32.1*,15.0,66.6*,-1.5
O=S(=O)(Nc1ccc(-n2cccc2)cc1)c1ccc(Cl)c(Cl)c1,0.2,-4.2,16.5,-5.9,6.8,-3.2
SMILES,PAFAH1B3 FP inh,PKA-R1A act,pPAFAH inh,PAFAH2 inh,PAFAH1B2 inh,PKA-R2B activ
CN(CC(O)COc1ccc2ccccc2c1)C1CCCCC1 (stereo not drawn),4.0,7.7,0.4,-4.4,6.3,2.1
CC(=O)N1CCN(c2ccc(OC[C@H]3CO[C@](Cn4ccnc4)(c4ccc(Cl)cc4Cl)O3)cc2)CC1,9.6,-8.7,25.5*,4.1,-0.7,2.1
CCCOc1cc(N)ccc1C(=O)OCCN(CC)CC,-2.6,2.2,1.5,-12.5,1.8,-2.4
C=CC[C@H](CC(=O)NCCO)C(=O)NC[C@@H](OC(=O)[C@H](CC=C)CC(=O)OC(C)(C)C)c1ccccc1,-0.3,4.2,2.4,-8.6,0.4,-0.7
Clc1ccc(CCNc2nc3ccccc3s2)cc1,1.5,-18.2,1.9,10.2,27.0*,2.7
CC1CCC(NC(=O)c2cccc(S(=O)(=O)N3CCN(C)CC3)c2)CC1 (stereo not drawn),3.6,-4.8,3.6,4.7,25.5*,-2.2
O=S1(=O)CCOC[C@H](Cc2ccccc2)N1Cc1cccc(F)c1,3.3,-1.9,3.3,3.3,5.1,2.1
CCN(CC)CCN(C(=O)c1ccc(S(=O)(=O)N(CC)c2ccccc2)cc1)c1nc2c(OC)ccc(OC)c2s1,-4.6,-3.4,4.5,-2.5,30.5*,-8.3
CN(Cc1ccccc1)C(=O)COC(=O)c1ccc2ccccc2n1,5.0,-1.3,25.2*,5.1,4.8,-8.5
NC(=O)C1CCCN(C(=O)CN2C(=O)NC(c3ccccc3)(c3ccccc3)C2=O)C1 (stereo not drawn),5.8,-3.0,/,-1.3,0.2,-5.0
Cc1ccc(NC(=O)CSc2nnc(CNC(=O)c3ccco3)n2C)c(C)c1,4.1,-4.4,2.1,2.5,1.3,-13.1
CN(c1ccc(Cl)cc1)S(=O)(=O)c1nnc(NC(=O)C(C)(C)C)s1,9.1,4.9,/,-2.4,27.8*,3.0
CC(Sc1nnc(C2CC2)n1C1CC1)C(=O)Nc1cccc(S(=O)(=O)N2CCOCC2)c1 (stereo not drawn),5.5,-1.1,-8.9,-1.9,-0.5,-2.4
CCN(Cc1ccccc1)c1ccc(/C=N/NC(=S)NC(C)C)cc1,13.0,-4.7,22.0,-0.2,25.6*,3.7
Cc1c(/C=N\NC(=O)C2COc3ccc(C(C)(C)C)cc3O2)c2ccccc2n1C (stereo not drawn),6.5,-19.9,26.9*,-10.9,-1.3,-2.2
O=S(=O)(NCc1ccccc1)c1ccc(Cl)cc1,6.2,-6.6,4.8,1.7,21.3,-1.7
Cc1cc(Cc2cc(C)c(O)c(CO)c2)cc(CO)c1O,5.2,-9.2,/,-9.3,0.7,-7.9
O=C(O)C1=C[C@H](c2ccc(C(F)(F)F)cc2)C[C@H](OCc2ccc(CO)cc2)O1,2.8,1.5,1.7,6.2,40.0*,-5.3
Cc1ccc(S(=O)(=O)CCC(=O)Oc2ccc(-c3nnco3)cc2)cc1,1.1,-0.1,29.5*,-6.4,4.7,-17.7
Cc1ccc(Cl)cc1NC(=O)NCc1ccccn1,7.3,1.0,0.0,-6.3,-7.0,-1.5
COCCN(C(=O)CC(C)(C)C)c1nnc(-c2cccnc2)s1,2.2,-0.7,-1.2,2.0,1.4,6.0

# Screening results as filed in PubChem BioAssay.
